Data taken from the supplement of paper PMC10849652.
The full data set covers some 8,800 targets. This sample favours those with a hit. About 0.5% of all pairs of compound and target were hits. A number with no mark means an inactive call.

Tests used:
Test in all cases: log2 fold change, soluble protein after heating vs DMSO (PISA); higher = thermal stabilisation; K562 lysate, 10 uM; active = over 0.2 and 3.5 SD of the protein, either way, in both replicates (recomputed)
nilotinib = compound: Cc1cn(-c2cc(NC(=O)c3ccc(C)c(Nc4nccc(-c5cccnc5)n4)c3)cc(C(F)(F)F)c2)cn1 [nilotinib]
Procedure, shortened: (§1)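 Dounce homogenisation of K562 pellets in PBS pH 7.4 with 1 mM MgCl2 produced a crude extract, used at 1 mg/mL protein. Exposure to 10 μM compound lasted 30 min, and aliquots were then heated for 3 min across 48°C-58°C, pooled and brought to 0.5% NP-40 at 4°C. The supernatant after 21,000xg for 90 min was quantified by TMTpro 16plex LC-MS/MS with channel sums equalised. Duplicate values are given as log-two fold change in thermal stability relative to solvent controls.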

[1] = compound: Cc1nc(Nc2n[nH]c3c2CN(C(=O)N[C@H](CN(C)C)c2ccccc2)C3(C)C)c2sccc2n1
Procedure, shortened: as §1

dasatinib = compound: Cc1nc(Nc2ncc(C(=O)Nc3c(C)cccc3Cl)s2)cc(N2CCN(CCO)CC2)n1 [dasatinib]
Procedure, shortened: as §1

[2] = compound: Cc1ncc(-c2ccnc(Nc3ccc(S(C)(=O)=O)cc3)n2)n1C(C)C
Procedure, shortened: as §1

[3] = compound: Cn1cc(-c2ccc3c(c2)CCN3C(=O)Cc2cccc(C(F)(F)F)c2)c2c(N)ncnc21
Procedure, shortened: as §1

quisinostat = compound: Cn1cc(CNCC2CCN(c3ncc(C(=O)NO)cn3)CC2)c2ccccc21 [quisinostat]
Procedure, shortened: as §1

tipifarnib = compound: Cn1cncc1[C@@](N)(c1ccc(Cl)cc1)c1ccc2c(c1)c(-c1cccc(Cl)c1)cc(=O)n2C [tipifarnib]
Procedure, shortened: as §1

[4] = compound: NC(=O)Nc1cc(-c2cccc(F)c2)sc1C(=O)N[C@H]1CCCNC1
Procedure, shortened: as §1

[5] = compound: NC(=O)c1cnc(N[C@@H]2CCCC[C@@H]2N)nc1Nc1cccc(-n2nccn2)c1
Procedure, shortened: as §1

[6] = compound: NC1(c2ccc(-c3nc4ccn5c(=O)[nH]nc5c4cc3-c3ccccc3)cc2)CCC1
Procedure, shortened: as §1

[7] = compound: NCC(=O)Nc1ccc(-n2nc(C(F)(F)F)cc2-c2ccc3c(ccc4ccccc43)c2)cc1
Procedure, shortened: as §1

vorinostat = compound: O=C(CCCCCCC(=O)Nc1ccccc1)NO [vorinostat]
Procedure, shortened: as §1

silmitasertib = compound: O=C(O)c1ccc2c(c1)nc(Nc1cccc(Cl)c1)c1ccncc12 [silmitasertib]
Procedure, shortened: as §1

[8] = compound: O=C1NC(=O)C(c2cnc3ccccn23)=C1c1cn2c3c(cc(F)cc13)CN(C(=O)N1CCCCC1)CC2
Procedure, shortened: as §1

entospletinib = compound: c1cn2cc(-c3ccc4cn[nH]c4c3)nc(Nc3ccc(N4CCOCC4)cc3)c2n1 [entospletinib]
Procedure, shortened: as §1

Sequence of UniProt Q8IWF6 (Q8IWF6 whole entry, looked up): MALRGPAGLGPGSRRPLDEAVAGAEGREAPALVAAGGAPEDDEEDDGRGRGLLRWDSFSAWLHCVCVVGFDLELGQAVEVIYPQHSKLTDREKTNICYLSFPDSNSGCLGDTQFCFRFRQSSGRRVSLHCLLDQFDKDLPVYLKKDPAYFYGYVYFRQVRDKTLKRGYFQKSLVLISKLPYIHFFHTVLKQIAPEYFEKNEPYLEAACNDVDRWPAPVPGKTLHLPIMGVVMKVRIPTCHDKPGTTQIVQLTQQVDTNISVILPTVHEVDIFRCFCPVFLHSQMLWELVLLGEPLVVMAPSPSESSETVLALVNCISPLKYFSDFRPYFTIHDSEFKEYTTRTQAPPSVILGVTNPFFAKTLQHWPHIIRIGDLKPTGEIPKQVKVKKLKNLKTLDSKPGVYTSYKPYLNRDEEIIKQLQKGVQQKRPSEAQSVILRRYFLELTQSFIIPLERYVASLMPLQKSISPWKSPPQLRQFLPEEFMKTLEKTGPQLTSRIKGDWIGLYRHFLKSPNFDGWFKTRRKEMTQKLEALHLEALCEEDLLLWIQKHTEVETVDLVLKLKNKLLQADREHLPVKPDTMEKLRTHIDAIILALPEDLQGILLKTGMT
Sequence of UniProt P57737 (P57737 whole entry, looked up): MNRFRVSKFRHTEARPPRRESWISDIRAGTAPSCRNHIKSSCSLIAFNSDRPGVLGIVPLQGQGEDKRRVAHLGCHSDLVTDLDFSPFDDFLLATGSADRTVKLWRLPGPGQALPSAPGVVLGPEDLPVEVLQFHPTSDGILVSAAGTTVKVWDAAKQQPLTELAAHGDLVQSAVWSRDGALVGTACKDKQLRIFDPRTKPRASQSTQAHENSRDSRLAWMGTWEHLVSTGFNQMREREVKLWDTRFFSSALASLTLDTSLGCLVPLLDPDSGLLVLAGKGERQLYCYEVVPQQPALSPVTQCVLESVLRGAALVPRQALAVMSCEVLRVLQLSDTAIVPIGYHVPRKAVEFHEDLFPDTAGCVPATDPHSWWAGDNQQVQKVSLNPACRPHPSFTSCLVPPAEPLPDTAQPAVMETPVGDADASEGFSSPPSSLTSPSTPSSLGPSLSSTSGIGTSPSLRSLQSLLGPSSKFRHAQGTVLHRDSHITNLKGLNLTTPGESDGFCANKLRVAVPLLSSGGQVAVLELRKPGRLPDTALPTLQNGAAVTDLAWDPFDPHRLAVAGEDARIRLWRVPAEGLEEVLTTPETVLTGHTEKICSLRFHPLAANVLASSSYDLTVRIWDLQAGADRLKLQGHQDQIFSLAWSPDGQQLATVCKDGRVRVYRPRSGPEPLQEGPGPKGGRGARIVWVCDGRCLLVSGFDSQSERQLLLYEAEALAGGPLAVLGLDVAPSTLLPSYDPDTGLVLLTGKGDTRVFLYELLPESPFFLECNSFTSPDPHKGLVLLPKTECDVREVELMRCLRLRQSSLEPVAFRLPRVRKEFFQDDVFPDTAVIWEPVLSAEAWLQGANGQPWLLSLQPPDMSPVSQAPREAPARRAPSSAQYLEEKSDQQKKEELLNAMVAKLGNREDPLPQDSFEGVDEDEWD
Sequence of UniProt P50570 (P50570 whole entry, looked up): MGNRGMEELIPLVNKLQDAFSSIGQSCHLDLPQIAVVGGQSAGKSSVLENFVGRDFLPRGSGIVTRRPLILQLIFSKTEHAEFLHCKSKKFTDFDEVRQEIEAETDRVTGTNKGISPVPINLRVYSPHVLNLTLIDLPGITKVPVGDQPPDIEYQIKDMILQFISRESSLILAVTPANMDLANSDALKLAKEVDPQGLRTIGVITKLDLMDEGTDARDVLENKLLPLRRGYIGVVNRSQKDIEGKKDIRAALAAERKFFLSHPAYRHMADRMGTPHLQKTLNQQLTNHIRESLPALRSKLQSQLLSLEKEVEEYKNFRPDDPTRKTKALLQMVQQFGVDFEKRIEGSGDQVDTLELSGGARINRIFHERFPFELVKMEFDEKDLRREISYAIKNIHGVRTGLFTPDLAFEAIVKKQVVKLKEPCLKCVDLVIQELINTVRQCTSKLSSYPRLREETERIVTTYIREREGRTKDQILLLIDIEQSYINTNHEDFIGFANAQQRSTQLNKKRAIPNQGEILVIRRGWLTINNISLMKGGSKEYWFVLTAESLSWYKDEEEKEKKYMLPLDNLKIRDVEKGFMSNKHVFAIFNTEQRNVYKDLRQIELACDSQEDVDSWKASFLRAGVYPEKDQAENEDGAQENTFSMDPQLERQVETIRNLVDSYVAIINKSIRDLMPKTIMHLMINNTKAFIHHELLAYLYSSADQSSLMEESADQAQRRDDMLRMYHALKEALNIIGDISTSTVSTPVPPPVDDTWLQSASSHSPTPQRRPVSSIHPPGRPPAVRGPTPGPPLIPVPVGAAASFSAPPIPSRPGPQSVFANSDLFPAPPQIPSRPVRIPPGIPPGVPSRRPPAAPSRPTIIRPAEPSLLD
Sequence of UniProt Q9H467 (Q9H467 whole entry, looked up): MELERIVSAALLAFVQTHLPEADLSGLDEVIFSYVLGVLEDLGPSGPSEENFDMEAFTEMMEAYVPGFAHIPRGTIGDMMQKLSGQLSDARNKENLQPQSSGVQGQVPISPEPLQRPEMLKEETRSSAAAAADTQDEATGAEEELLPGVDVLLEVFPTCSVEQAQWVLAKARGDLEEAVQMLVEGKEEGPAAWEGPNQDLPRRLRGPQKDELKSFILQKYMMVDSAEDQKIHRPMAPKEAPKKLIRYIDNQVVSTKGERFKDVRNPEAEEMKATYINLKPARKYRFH
Sequence of UniProt Q9UBM7 (Q9UBM7 whole entry, looked up): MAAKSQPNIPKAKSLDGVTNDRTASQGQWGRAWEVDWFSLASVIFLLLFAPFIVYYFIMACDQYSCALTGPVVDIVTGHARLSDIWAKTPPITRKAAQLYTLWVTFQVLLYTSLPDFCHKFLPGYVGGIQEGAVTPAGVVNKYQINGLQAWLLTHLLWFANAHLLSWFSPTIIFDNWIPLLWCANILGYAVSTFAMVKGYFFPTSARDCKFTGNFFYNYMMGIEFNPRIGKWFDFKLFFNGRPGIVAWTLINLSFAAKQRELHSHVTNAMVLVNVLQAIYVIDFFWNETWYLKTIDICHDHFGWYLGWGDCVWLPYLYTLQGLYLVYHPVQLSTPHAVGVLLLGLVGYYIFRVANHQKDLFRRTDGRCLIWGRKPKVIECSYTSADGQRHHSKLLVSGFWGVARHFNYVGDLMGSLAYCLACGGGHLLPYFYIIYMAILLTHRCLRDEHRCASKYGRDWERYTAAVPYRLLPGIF
Sequence of UniProt Q96EP5 (Q96EP5 whole entry, looked up): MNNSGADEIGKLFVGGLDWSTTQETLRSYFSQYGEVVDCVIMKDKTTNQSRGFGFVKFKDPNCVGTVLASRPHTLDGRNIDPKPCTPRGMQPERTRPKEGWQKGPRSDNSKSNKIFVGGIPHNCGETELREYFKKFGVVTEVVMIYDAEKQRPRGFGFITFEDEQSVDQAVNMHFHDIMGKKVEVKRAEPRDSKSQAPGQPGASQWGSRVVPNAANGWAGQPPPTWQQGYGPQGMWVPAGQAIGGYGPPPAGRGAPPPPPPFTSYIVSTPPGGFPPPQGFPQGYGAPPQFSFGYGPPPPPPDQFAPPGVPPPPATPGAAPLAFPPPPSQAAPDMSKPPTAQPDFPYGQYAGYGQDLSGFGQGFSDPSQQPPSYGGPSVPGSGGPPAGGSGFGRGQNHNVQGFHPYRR
Sequence of UniProt O60610 (O60610 whole entry, looked up): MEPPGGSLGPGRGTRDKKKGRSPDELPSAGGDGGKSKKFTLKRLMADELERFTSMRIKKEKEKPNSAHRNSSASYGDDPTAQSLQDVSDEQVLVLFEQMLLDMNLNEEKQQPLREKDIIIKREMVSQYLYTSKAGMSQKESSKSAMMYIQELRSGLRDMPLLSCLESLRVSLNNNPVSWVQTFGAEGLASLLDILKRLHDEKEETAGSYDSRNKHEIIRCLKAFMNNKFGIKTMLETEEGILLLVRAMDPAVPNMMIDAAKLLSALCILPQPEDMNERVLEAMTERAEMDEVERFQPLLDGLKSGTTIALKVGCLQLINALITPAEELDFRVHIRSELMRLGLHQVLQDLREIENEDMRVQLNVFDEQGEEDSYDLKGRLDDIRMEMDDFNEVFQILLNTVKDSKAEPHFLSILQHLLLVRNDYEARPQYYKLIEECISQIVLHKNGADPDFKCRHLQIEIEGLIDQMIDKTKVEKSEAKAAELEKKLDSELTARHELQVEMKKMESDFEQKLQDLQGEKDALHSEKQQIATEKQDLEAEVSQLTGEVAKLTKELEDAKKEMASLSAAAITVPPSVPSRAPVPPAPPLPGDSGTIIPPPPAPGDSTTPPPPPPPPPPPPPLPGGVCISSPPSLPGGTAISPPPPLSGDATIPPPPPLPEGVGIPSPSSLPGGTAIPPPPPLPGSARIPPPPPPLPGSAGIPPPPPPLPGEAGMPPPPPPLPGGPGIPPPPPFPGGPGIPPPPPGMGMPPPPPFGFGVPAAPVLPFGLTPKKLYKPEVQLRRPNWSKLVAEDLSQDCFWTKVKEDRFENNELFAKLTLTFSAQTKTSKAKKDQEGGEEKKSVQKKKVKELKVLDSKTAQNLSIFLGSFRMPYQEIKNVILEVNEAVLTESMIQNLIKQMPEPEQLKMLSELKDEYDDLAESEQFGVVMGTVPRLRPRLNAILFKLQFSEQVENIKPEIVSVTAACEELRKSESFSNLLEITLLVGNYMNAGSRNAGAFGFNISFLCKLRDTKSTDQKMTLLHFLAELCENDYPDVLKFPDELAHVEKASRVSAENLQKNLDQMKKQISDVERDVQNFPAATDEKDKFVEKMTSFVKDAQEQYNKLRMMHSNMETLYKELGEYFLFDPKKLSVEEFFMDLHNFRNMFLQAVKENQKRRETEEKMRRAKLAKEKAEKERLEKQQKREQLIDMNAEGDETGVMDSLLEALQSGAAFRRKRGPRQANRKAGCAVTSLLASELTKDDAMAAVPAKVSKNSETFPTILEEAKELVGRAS
Sequence of UniProt Q9P003 (Q9P003 whole entry, looked up): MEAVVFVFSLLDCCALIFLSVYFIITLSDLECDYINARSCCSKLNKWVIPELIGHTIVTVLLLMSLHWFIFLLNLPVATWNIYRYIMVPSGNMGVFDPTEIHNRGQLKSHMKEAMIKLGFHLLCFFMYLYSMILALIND

Target | log2 fold change (nilotinib) | log2 fold change [1] | log2 fold change (dasatinib) | log2 fold change [2] | log2 fold change [3] | log2 fold change (quisinostat) | log2 fold change (tipifarnib) | log2 fold change [4] | log2 fold change [5] | log2 fold change [6] | log2 fold change [7] | log2 fold change (vorinostat) | log2 fold change (silmitasertib) | log2 fold change [8] | log2 fold change (entospletinib)
DENND6A (UniProt Q8IWF6) | 0.012 | -0.009 | 0.053 | 0.017 | 0.095 | -0.084 | -0.041 | 0.018 | -0.032 | -0.011 | -0.049 | -0.38 (active) | 0.1 | -0.07 | -0.051
CORO7 (UniProt P57737) | -0.102 | 0.136 | 0.024 | -0.072 | 0.119 | 0.171 | -0.051 | 0.088 | – | 0.183 | -0.053 | -0.019 | -0.017 | 0.019 | -0.045
DDA1 (UniProt Q9BW61) | 0.003 | 0.008 | -0.011 | -0.056 | 0.006 | -0.006 | -0.008 | -0.023 | -0.027 | 0.023 | -0.024 | -0.289 (active) | -0.006 | 0.05 | 0.054
CUEDC2 (UniProt Q9H467) | -0.038 | 0.055 | 0.015 | 0.028 | 0.009 | -0.046 | 0.009 | -0.012 | -0.021 | 0.016 | -0.01 | 0.151 | -0.012 | 0.003 | 0.066
CNIH4 (UniProt Q9P003) | 0.074 | -0.327 | 0.132 | -0.12 | 0.063 | -0.068 | -0.515 (active) | 0.088 | 0.076 | -0.136 | 0.09 | 0.08 | 0.055 | 0.114 | 0.038
DAZAP1 (UniProt Q96EP5) | -0.066 | 0.04 | 0.015 | 0.044 | -0.016 | 0.118 | -0.039 | 0.005 | 0.01 | -0.008 | 0.032 | -0.031 | 0.014 | 0.032 | -0.001
CLUH (UniProt O75153) | 0.009 | 0.075 | -0.025 | -0.007 | 0.002 | -0.043 | 0.007 | 0.039 | -0.006 | 0.004 | -0.011 | 0.404 (active) | 0.071 | 0.033 | 0.01
DNA2 (UniProt P51530) | 0.011 | 0.007 | 0.069 | 0.005 | 0.05 | -0.069 | -0.04 | 0.043 | – | 0.067 | -0.059 | -0.448 (active) | 0.127 | -0.027 | -0.053
CHEK2 (UniProt O96017) | -0.022 | 0.285 (active) | 0.04 | -0.007 | 0.05 | -0.057 | 0.023 | 0.326 (active) | 0.013 | 0.035 | -0.021 | -0.128 | 0.04 | -0.006 | -0.033
COG4 (UniProt Q9H9E3) | -0.038 | -0.01 | -0.093 | 0.008 | 0.048 | -0.047 | 0.006 | 0.004 | 0.001 | 0.055 | 0.101 | -0.333 (active) | 0.022 | -0.022 | -0.023
DIAPH1 (UniProt O60610) | -0.003 | -0.009 | -0.019 | -0.009 | 0.006 | -0.006 | -0.006 | -0.006 | 0.002 | 0.008 | 0.013 | -0.014 | 0.009 | -0.02 | -0.003
DNM2 isoform 4 (UniProt P50570) | 0.078 | -0.018 | -0.095 | -0.03 | 0.162 | 0.025 | -0.12 | 0.088 | 0.044 | -0.181 | – | -0.826 (active) | 0.047 | -0.014 | -0.02
DMXL1 (UniProt Q9Y485) | 0.03 | 0.006 | -0.017 | -0.005 | 0.025 | -0.009 | -0.015 | 0.01 | 0.014 | 0.034 | 0.022 | -0.237 (active) | 0.044 | -0.013 | 0.022
DHCR7 (UniProt Q9UBM7) | -0.013 | 0.016 | 0.011 | 0 | 0.013 | 0.234 | 0.015 | 0.029 | 0.008 | 0.047 | -0.098 | -0.022 | 0.03 | -0.004 | 0.078
DBF4 (UniProt Q9UBU7) | 0.05 | 0 | 0.091 | 0.17 | -0.021 | 0.038 | -0.146 | 0.043 | – | 0.07 | 0.059 | -0.226 | -0.138 | 0.028 | 0.002
CLIP1 isoform 2 (UniProt P30622) | 0.055 | -0.04 | 0.049 | -0.073 | -0.01 | -0.049 | 0.015 | -0.015 | 0.029 | -0.059 | – | 0.167 | -0.035 | 0.002 | -0.151
CSNK2A1 (UniProt P68400) | -0.022 | 0.061 | 0 | 0.058 | -0.029 | 0.049 | -0.013 | 0.019 | 0.003 | -0.068 | 0.15 | 0.057 | – | -0.046 | 0.213
CTPS1 (UniProt P17812) | 0.009 | -0.005 | -0.058 | 0.011 | 0.026 | -0.019 | -0.015 | 0.028 | 0.002 | -0.004 | -0.007 | 0.565 (active) | 0.028 | -0.008 | -0.005
